Bioassay records deposited in PubChem by National Center for Advancing Translational Sciences (NCATS).
PK Bst = pyruvate kinase (B. stearothermophilus) modulation. 51,000 tested, 1.2% active. Potency, µM. purified pyruvate kinase, luminescence ATP production; ribose 5-phosphate activator present at AC10; in the data active = potency below about 11 µM; inconclusive = mostly about 12 µM to 25 µM;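 the screen sought inhibitors and activators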
FLuc inh = inhibitors of firefly luciferase; purified firefly luciferase, luminescence, 8 min; Potency, µM (titrated, usually from 57.1 µM), most hits filed as inhibitors; 72,000 tested, 2.2% active; AID 411; active = well fitted inhibition curve with a large enough effect; inconclusive = small, poorly fitted or top-dose-only effect; note: nearly all actives have a fitted effect of over 40% in size
Target sequence (P08659 whole entry, looked up): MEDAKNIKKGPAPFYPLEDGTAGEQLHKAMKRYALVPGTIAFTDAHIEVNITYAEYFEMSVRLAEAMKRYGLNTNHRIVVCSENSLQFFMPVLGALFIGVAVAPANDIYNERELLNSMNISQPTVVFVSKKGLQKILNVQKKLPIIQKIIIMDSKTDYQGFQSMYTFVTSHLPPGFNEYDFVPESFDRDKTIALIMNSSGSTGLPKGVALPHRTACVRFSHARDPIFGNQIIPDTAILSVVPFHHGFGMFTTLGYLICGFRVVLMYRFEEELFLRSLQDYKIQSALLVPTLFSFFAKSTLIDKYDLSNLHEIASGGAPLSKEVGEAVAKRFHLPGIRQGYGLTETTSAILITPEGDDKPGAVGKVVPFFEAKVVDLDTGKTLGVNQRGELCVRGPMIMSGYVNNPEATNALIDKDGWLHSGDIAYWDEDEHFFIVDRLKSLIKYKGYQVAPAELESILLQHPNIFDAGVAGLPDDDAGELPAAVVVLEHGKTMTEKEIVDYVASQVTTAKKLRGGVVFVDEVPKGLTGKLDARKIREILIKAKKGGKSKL
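Luminescence read-out after 8 min at room temperature; enzyme reaction used luciferin plus 10 uM ATP (linear range) in imidazole buffer pH 7.2 with KCl, MgCl2, Tween 20 and BSA. Each sample was run as a titration.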
Large screens that a line does not name were inactive. Hits are enriched below; roughly 2.5% of the tested compounds scored in any of these assays.

COc1ccc(-c2cc(-c3ccccc3O)[nH]n2)cc1OC	FLuc inh 3.98µM (no result: PK Bst)
CCN(CC(=O)O)C(=O)c1cccnc1	none (no result: PK Bst)
COc1ccc(C2=C(N)c3ccccc3C2=O)cc1	FLuc inh 12.6µM (no result: PK Bst)
Nc1ccc(C23CC4CC(CC(O)(C4)C2)C3)cc1	PK Bst 9.1
c1ccc(-c2ccc(-c3ccc(C4=NCCN4)cc3)o2)cc1	none (no result: PK Bst)
O=C(Nc1cccc(-c2cnc3ccccc3n2)c1)c1ccco1	PK Bst inconclusive
COc1cccc(-c2nn(-c3ccccc3)cc2C(=O)NCC(=O)O)c1	FLuc inh 20µM (no result: PK Bst)
Cc1ccc(-c2cc3c(nn2)-c2ccccc2C3=O)cc1	FLuc inh 0.25µM (no result: PK Bst)
O=C(/C=C\c1ccccc1)c1ccccc1O	none (no result: PK Bst)
Cc1ccc(-c2cnc(-c3ccncc3)o2)cc1	FLuc inh 13µM (no result: PK Bst)
CCc1nnc(NC(=O)CCC(=O)N2CCN(Cc3ccccc3)CC2)s1	FLuc inh 13µM (no result: PK Bst)
NC(=O)c1cc(-c2ccccc2)nc(N2CCOCC2)n1	PK Bst 4
CO[C@@H]1COC(=O)C/C=C\[C@@H](C)COC(=O)[C@H](COCc2ccccc2)NC(=O)C/C=C\[C@H]1C	none (no result: PK Bst)
O=C1[C@@H]2[C@H]3[C@H](O)[C@H](O)C/C(=N/OC[C@@H](O)COCc4ccco4)[C@H]3CC[C@H]2C(=O)N1c1ccc(F)cc1F	none (no result: PK Bst)
O=C(OCc1nnc(-c2ccc(Cl)cc2)o1)c1ccc(=O)n(Cc2ccccc2)n1	PK Bst 9.84
CN(Cc1ccco1)c1ccnc(-c2ccoc2)n1	none (no result: PK Bst)
COc1ccc(-c2nnc(SCC(=O)Nc3cc(C)on3)n2N)cc1OC	none
O=c1c2ccccc2nc2c3ccccc3c3nncn3n12	PK Bst 0.9
Cc1ccc(-c2cc(-c3cccc(F)c3)n[nH]2)c(O)c1	PK Bst 10.7, FLuc inh 12.6µM
CCOC(=O)C1CCCN(C(=O)Cn2sc3nc(C)cc(C)c3c2=O)C1 (stereo not given)	FLuc inh 13µM (no result: PK Bst)
COc1ccc(O)c(-c2cc(-c3cccc(Br)c3)n[nH]2)c1	none (no result: PK Bst)
c1ccc(-c2nn3c(Cn4nnc5ccccc54)nnc3s2)cc1	none
Cc1ccc(C)c(/C(=N\N=C(N)N)C2CC2)c1	none (no result: PK Bst)
N#Cc1cccc(-c2nc3cnc(N4CCOCC4)nc3n(C[C@H]3CCCO3)c2=O)c1	none (no result: PK Bst)
O=C(N/N=C1/C[C@@H](O)[C@@H](O)[C@@H]2[C@@H]3C(=O)N(Cc4ccccc4)C(=O)[C@H]3CC[C@@H]12)OCc1ccccc1	none (no result: PK Bst)
O=C(CCc1ccc(O)cc1)c1c(O)cc(O)cc1O[C@@H]1O[C@@H](CO)[C@@H](O)[C@@H](O)[C@H]1O	none (no result: PK Bst)
O=C(OCc1nnc(-c2ccc(Cl)cc2)o1)c1ccncc1	none
O=C(O)CCCCn1cnc2c(=S)nc[nH]c21	none (no result: PK Bst)
COc1ccc(-c2ccc(SCC(=O)Nc3cc(C)on3)nn2)cc1OC	FLuc inh 12.6µM
O=C(Nc1nc(-c2cccnc2)cs1)c1ccc(S(=O)(=O)N2CCOCC2)cc1	none
Cc1onc(-c2c(F)cccc2Cl)c1C(=O)Nc1nc2c(s1)CCCC2	none
C#CCOC(=O)[C@H](N)CC(N)=O	none (no result: PK Bst)
CCC(C)c1ccc(NC(=O)c2cccnc2)cc1 (stereo not given)	FLuc inh 25µM (no result: PK Bst)
CN1CCN(C(=O)c2cc(-c3ccc(O)cc3)on2)CC1	none (no result: PK Bst)
CCOC(=O)C1CCCN(C(=O)Cn2cnc3c2c(=O)n(C)c(=O)n3C)C1 (stereo not given)	none (no result: PK Bst)
CCOC(=O)N/N=C1/C[C@@H](O)[C@@H](O)[C@@H]2[C@@H]3C(=O)N(c4cccc(Oc5ccccc5)c4)C(=O)[C@H]3CC[C@@H]12	none (no result: PK Bst)
O=C(Nc1nc2c(s1)C(=O)CCC2)c1ccccc1	FLuc inh 12.6µM (no result: PK Bst)
Cc1cc(-c2cccs2)n[nH]1	none (no result: PK Bst)
Nc1n[nH]c(-c2ccc(F)cc2)n1	none (no result: PK Bst)
N#Cc1cc2c(nc1SCC(=O)N1CCCCC1)CCCC2	none (no result: PK Bst)
O=C(/C=C/c1ccccc1)c1ccccc1	FLuc inh 10µM
COc1ccc(-c2ccc(=O)[nH]n2)cc1	none
COc1ccc(C)cc1NC(=O)CSc1nnc(-c2ccc(C)cc2)o1	none (no result: PK Bst)
COc1ccc(-c2[nH]ncc2-c2ccc3c(c2)OCCO3)c(O)c1	none
Brc1ccc(-c2nnc(-c3ccc4c(c3)OCO4)o2)o1	none
COc1ccc(-c2cc(-c3cc(F)ccc3O)[nH]n2)cc1OC	PK Bst 9.56, FLuc inh 12.6µM
O=C(Nc1cccnc1)c1ccc(NC(=O)c2ccco2)cc1	none
N[C@H](Cc1ccc(O)c(I)c1)C(=O)O	none (no result: PK Bst)
Cn1cc(SCC(=O)NCc2ccc3c(c2)OCO3)c2ccccc21	none (no result: PK Bst)
O=C(O)[C@@H]1[C@@H](C(=O)Nc2ccccc2)[C@@H]2C=C[C@@H]1O2	none (no result: PK Bst)
Cc1cc(NC(=O)CSc2cn(CCNC(=O)c3ccc(Cl)cc3)c3ccccc23)no1	none (no result: PK Bst)
OC[C@@H]1O[C@@H](n2cnc3c(NCCc4ccccc4)ncnc32)[C@@H](O)[C@H]1O	none (no result: PK Bst)
CCOC(=O)N/N=C1/C[C@@H](O)[C@@H](O)[C@@H]2[C@@H]3C(=O)N(C(C)(C)C)C(=O)[C@H]3CC[C@H]12	none (no result: PK Bst)
CCn1cc(SCC(=O)NCc2ccc3c(c2)OCO3)c2ccccc21	FLuc inh 2µM (no result: PK Bst)
O=C(Nc1ccc(NC(=O)c2ccco2)nc1)c1cccnc1	FLuc inh 25.1µM (no result: PK Bst)
Cc1ccc(O)c(-c2cc3ccccc3[nH]2)c1	none (no result: PK Bst)
CCCNC(=O)OC[C@@H]1O[C@H](CCO/N=C(\C)CCN2CCCCc3nc(C)c(C)cc32)C=C[C@@H]1Oc1ccc(OC)cc1	none (no result: PK Bst)
COc1cccc(-c2cn3nc(C)c(C)nc3n2)c1	FLuc inh 13µM
O=C(O)c1cccc(N=Nc2c(S(=O)(=O)O)ccc3c2C(=O)c2ccccc2C3=O)c1O	none (no result: PK Bst)
O=C(NCCC[N+]1=CC=N[C@H]1c1ccccc1)N1CCCc2nc(-c3ccc(Br)cc3)ccc21	none (no result: PK Bst)
O=C(Nc1ccc(-c2noc(CCc3ccccc3)n2)cc1)c1ccco1	PK Bst inconclusive, FLuc inh 10µM
CCC(C)c1ccc(O)c(NC(=O)c2cccnc2)c1 (stereo not given)	none
COc1cc(-c2ccc(=O)[nH]n2)ccc1OC(F)F	none (no result: PK Bst)
Cc1ccc(-n2c(-c3ccncc3)nnc2-c2ccco2)cc1	none
Oc1ccccc1-c1cc(-c2ccc3c(c2)OCCO3)n[nH]1	PK Bst 1.86, FLuc inh 3.16µM
Cc1ccc(S(=O)(=O)NC(=O)OC23COCN2COC3)cc1	none (no result: PK Bst)
COc1ccc(CNc2ncnc3ccc(-c4ccccc4CN(C)C)cc23)c(OC)c1	none (no result: PK Bst)
C=N[C@H](C(=O)N[C@@H]1C(=O)N2[C@@H]1SC(C)(C)[C@@H]2C(=O)O)c1ccccc1	none (no result: PK Bst)
CCCCCCCCCCCCCCCC(=O)NC[C@@H](COP(=O)([O-])OCC[N+](C)(C)C)OCC	none (no result: PK Bst)
CN(C)c1ccc(C(=O)Nc2nc3c(s2)CCCC3)cc1	FLuc inh 5.01µM (no result: PK Bst)
Cc1nnc(SCC2=C(C(=O)O)N3C(=O)[C@@H](NC(=O)Cn4cnnn4)[C@@H]3SC2)s1	none (no result: PK Bst)
COc1ccc(NC(=O)c2cc(-c3ccc(C)o3)nc3ccccc23)cc1OC	PK Bst 3.67, FLuc inh 2.51µM
COc1cc(NC(=O)c2cc3c(C)nc4ccccc4c3o2)cc(OC)c1OC	none (no result: PK Bst)
Cc1ccc2nc3ccc(N4CCN(C)CC4)nn3c(=O)c2c1	FLuc inh 7.9µM (no result: PK Bst)
CCSc1nncn1/N=C/c1ccc(OC)c(OC)c1	none (no result: PK Bst)
O=C(O)Cc1cccnc1	none (no result: PK Bst)
C[C@@H](SCc1ccccc1)C(=O)O	none (no result: PK Bst)
Cc1noc(C)c1-c1cc(NC2CC2)ncn1	none (no result: PK Bst)
CN1CCN(c2ccnc(-c3ccc(N(C)C)cc3)n2)CC1	none (no result: PK Bst)
Cc1cc(NC(=O)c2ccco2)ncc1NC(=O)CCc1ccccc1	none
NC(=S)c1ccc[n+]([C@@H]2O[C@@H](COP(=O)([O-])OP(=O)(O)OC[C@@H]3O[C@@H](n4cnc5c(N)ncnc54)[C@@H](OP(=O)(O)O)[C@H]3O)[C@@H](O)[C@H]2O)c1	none (no result: PK Bst)
Cc1onc(-c2ccccc2)c1C(=O)Nc1nc2c(s1)CCCC2	none
